For 14 sequences, binding signal results are on record in article PMC8384837, “Expanding the binding specificity for RNA recognition by a PUF domain”.

Substitutions are numbered along the chain they refer to.

Holding throughout (assay): yeast three-hybrid, YBZ-1, SC-Leu-His + 0.5 mM 3-AT, 4 days
What all share (conditions): tags: N-Gal4 AD-HA kept; label: inside an RPR1-promoter hybrid RNA with tandem MS2 sites; ssRNA

One experiment concerns the target PUM1 PUF domain R4-SPN (Homo sapiens, UniProt Q14671 828-1176, N971S;H972P;Q975N). The essentials: (§1)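 Pumilio-1 PUF domain libraries, randomized at the three base-contacting residues of each repeat, were co-expressed with matching RNA elements from a centromeric plasmid in strain YBZ-1, which carries a LexA–MS2 coat fusion and a HIS3 reporter. Transformants grew for four days on SC-Leu (input) or on SC-Leu-His + 0.5 mM 3-AT (selection), and the repeat regions were PCR-amplified and Illumina-sequenced. The interaction score is the log change in variant frequency from input to selection. That logarithm is base 2, with a pseudocount of 1 where a variant was absent.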

In the next experiment the target is PUM1 PUF domain R4-NNC (Homo sapiens, UniProt Q14671 828-1176, H972N;Q975C). A digest of the protocol: as §1
The next experiment deals with PUM1 PUF domain R4-WGG (Homo sapiens, UniProt Q14671 828-1176, N971W;H972G;Q975G). A digest of the protocol: as §1
Another experiment concerns the target PUM1 PUF domain R8-PYW (Homo sapiens, UniProt Q14671 828-1176, N1122P;Q1126W). A digest of the protocol: as §1
Another experiment deals with PUM1 PUF domain R8-TRK (Homo sapiens, UniProt Q14671 828-1176, N1122T;Y1123R;Q1126K). The essentials:
as §1

The next experiment deals with PUM1 PUF domain R5-SLC (Homo sapiens, UniProt Q14671 828-1176, C1007S;R1008L;Q1011C). A digest of the protocol:
as §1

Another experiment addresses T1, PUM1 PUF domain R6-RRE (Homo sapiens, UniProt Q14671 828-1176, N1043R;Y1044R;Q1047E).
T1 sequence: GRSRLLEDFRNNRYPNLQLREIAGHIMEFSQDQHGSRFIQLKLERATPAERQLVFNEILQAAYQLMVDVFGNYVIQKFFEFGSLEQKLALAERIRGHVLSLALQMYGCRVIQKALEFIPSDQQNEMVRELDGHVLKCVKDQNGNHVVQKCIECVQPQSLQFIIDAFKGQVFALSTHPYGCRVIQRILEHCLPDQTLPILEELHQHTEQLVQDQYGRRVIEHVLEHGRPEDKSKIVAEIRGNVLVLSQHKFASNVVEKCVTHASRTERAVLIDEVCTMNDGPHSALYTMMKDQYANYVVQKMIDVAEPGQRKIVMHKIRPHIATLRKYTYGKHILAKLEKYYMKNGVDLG
A digest of the protocol: as §1

The target of a further experiment is PUM1 PUF domain R8-LYL (Homo sapiens, UniProt Q14671 828-1176, N1122L;Q1126L). The essentials: as §1
For a further experiment, the target named is PUM1 PUF domain R5-RFW (Homo sapiens, UniProt Q14671 828-1176, C1007R;R1008F;Q1011W). A digest of the protocol:
as §1

A further experiment deals with T2, PUM1 PUF domain R6-RYK (Homo sapiens, UniProt Q14671 828-1176, N1043R;Q1047K).
T2 sequence: T1 sequence with R217Y, E220K
A digest of the protocol:
as §1

In another experiment the target is PUM1 PUF domain R5-KYA (Homo sapiens, UniProt Q14671 828-1176, C1007K;R1008Y;Q1011A). The essentials:
as §1

In another experiment the target is PUM1 PUF domain R5-DRD (Homo sapiens, UniProt Q14671 828-1176, C1007D;Q1011D). The essentials: as §1
The target of the next experiment is PUM1 PUF domain R1-GCK (Homo sapiens, UniProt Q14671 828-1176, S863G;R864C;Q867K). The essentials:
as §1

A further experiment has as its target PUM1 PUF domain R5-RLQ (Homo sapiens, UniProt Q14671 828-1176, C1007R;R1008L). A digest of the protocol:
as §1

The next experiment addresses PUM1 PUF domain R5-RRF (Homo sapiens, UniProt Q14671 828-1176, C1007R;Q1011F). A digest of the protocol:
as §1

For the next experiment, the target named is PUM1 PUF domain R1-KCN (Homo sapiens, UniProt Q14671 828-1176, S863K;R864C;Q867N). A digest of the protocol:
as §1

The next experiment deals with T3, PUM1 PUF domain R6-VWI (Homo sapiens, UniProt Q14671 828-1176, N1043V;Y1044W;Q1047I).
T3 sequence: T1 sequence with R216V, R217W, E220I
The essentials:
as §1

Another experiment addresses PUM1 PUF domain R3-LNS (Homo sapiens, UniProt Q14671 828-1176, C935L;R936N;Q939S). The essentials: as §1
The target of another experiment is PUM1 PUF domain R1-SRD (Homo sapiens, UniProt Q14671 828-1176, Q867D). A digest of the protocol: as §1
A further experiment addresses PUM1 PUF domain R8-RKV (Homo sapiens, UniProt Q14671 828-1176, N1122R;Y1123K;Q1126V). The essentials: as §1

Chain of PUM1 PUF domain R4-WGG (Q14671 828-1176 N971W/H972G/Q975G): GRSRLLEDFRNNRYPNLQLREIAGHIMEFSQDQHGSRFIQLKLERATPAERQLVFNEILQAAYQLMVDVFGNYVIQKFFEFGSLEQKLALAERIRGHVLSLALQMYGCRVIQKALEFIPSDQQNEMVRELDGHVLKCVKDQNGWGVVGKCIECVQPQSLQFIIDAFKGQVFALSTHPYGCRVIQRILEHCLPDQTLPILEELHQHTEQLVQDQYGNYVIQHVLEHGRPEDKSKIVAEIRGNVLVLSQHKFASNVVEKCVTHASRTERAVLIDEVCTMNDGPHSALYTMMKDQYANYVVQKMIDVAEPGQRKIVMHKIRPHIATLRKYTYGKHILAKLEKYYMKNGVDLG

For the sequence “GGCUAGAACUAGUGGAUCCCCCGGCGCCCGGCGGCUCGAGCCCGGGUAAGUGUAUAUAGUCUGCAUGCCGCCGGGCGCCAUGCCUGCAGGUCGACUCUAGAAAACAUG”, the binding signal with PUM1 PUF domain R4-SPN was 4.43 log2 enrichment (interaction score); with PUM1 PUF domain R4-NNC, 3.85 log2 enrichment (interaction score); in the experiment with PUM1 PUF domain R4-WGG it was 3.71 log2 enrichment (interaction score).

For “GGCUAGAACUAGUGGAUCCCCCGGCGCCCGGCGGCUCGAGCCCGGGUAAGUGUAAAUAGUCUGCAUGCCGCCGGGCGCCAUGCCUGCAGGUCGACUCUAGAAAACAUG”, the binding signal in the experiment with PUM1 PUF domain R8-PYW was 3.3 log2 enrichment (interaction score); in the experiment with PUM1 PUF domain R8-TRK it was 2.15 log2 enrichment (interaction score); with PUM1 PUF domain R5-SLC, 0.65 log2 enrichment (interaction score); in the experiment with PUM1 PUF domain R4-SPN, 2.58 log2 enrichment (interaction score); in the experiment with PUM1 PUF domain R6-RRE it was 4.26 log2 enrichment (interaction score); in the experiment with PUM1 PUF domain R4-NNC it was 2.42 log2 enrichment (interaction score). In addition, the binding signal in the experiment with PUM1 PUF domain R8-LYL is 0.84 log2 enrichment (interaction score); with PUM1 PUF domain R4-WGG it was 2.44 log2 enrichment (interaction score); with PUM1 PUF domain R5-RFW, 1.35 log2 enrichment (interaction score); in the experiment with PUM1 PUF domain R6-RYK it was 3.06 log2 enrichment (interaction score); with PUM1 PUF domain R5-KYA it was 3.48 log2 enrichment (interaction score).

For the sequence “GGCUAGAACUAGUGGAUCCCCCGGCGCCCGGCGGCUCGAGCCCGGGUAAGUGUGAAUAGUCUGCAUGCCGCCGGGCGCCAUGCCUGCAGGUCGACUCUAGAAAACAUG”, the binding signal with PUM1 PUF domain R5-DRD was 4.33 log2 enrichment (interaction score); with PUM1 PUF domain R5-SLC it was 2.98 log2 enrichment (interaction score); with PUM1 PUF domain R5-RFW it was 2.92 log2 enrichment (interaction score); in the experiment with PUM1 PUF domain R5-KYA, 0.9 log2 enrichment (interaction score).

For the sequence “GGCUAGAACUAGUGGAUCCCCCGGCGCCCGGCGGCUCGAGCCCGGGUAAGUGUAAAUCGUCUGCAUGCCGCCGGGCGCCAUGCCUGCAGGUCGACUCUAGAAAACAUG”, the binding signal with PUM1 PUF domain R1-GCK was 2.79 log2 enrichment (interaction score).

In the case of “GGCUAGAACUAGUGGAUCCCCCGGCGCCCGGCGGCUCGAGCCCGGGUAAGUGUUAAUAGUCUGCAUGCCGCCGGGCGCCAUGCCUGCAGGUCGACUCUAGAAAACAUG”, the binding signal in the experiment with PUM1 PUF domain R5-RLQ was 1.58 log2 enrichment (interaction score); in the experiment with PUM1 PUF domain R5-RRF, 3.3 log2 enrichment (interaction score); with PUM1 PUF domain R5-KYA, 4.12 log2 enrichment (interaction score).

Turning to “GGCUAGAACUAGUGGAUCCCCCGGCGCCCGGCGGCUCGAGCCCGGGUAAGUGUAAAUUGUCUGCAUGCCGCCGGGCGCCAUGCCUGCAGGUCGACUCUAGAAAACAUG”, the binding signal with PUM1 PUF domain R1-KCN is 3.67 log2 enrichment (interaction score); in the experiment with PUM1 PUF domain R1-GCK, 1.58 log2 enrichment (interaction score).

“GGCUAGAACUAGUGGAUCCCCCGGCGCCCGGCGGCUCGAGCCCGGGUAAGUGUCAAUAGUCUGCAUGCCGCCGGGCGCCAUGCCUGCAGGUCGACUCUAGAAAACAUG”: the binding signal with PUM1 PUF domain R5-RLQ is 2.19 log2 enrichment (interaction score); in the experiment with PUM1 PUF domain R5-RRF it was 3.03 log2 enrichment (interaction score); in the experiment with PUM1 PUF domain R5-RFW, 3.42 log2 enrichment (interaction score); with PUM1 PUF domain R5-KYA, 3.04 log2 enrichment (interaction score).

Regarding “GGCUAGAACUAGUGGAUCCCCCGGCGCCCGGCGGCUCGAGCCCGGGUAAGUGAAAAUAGUCUGCAUGCCGCCGGGCGCCAUGCCUGCAGGUCGACUCUAGAAAACAUG”, the binding signal with PUM1 PUF domain R6-VWI is 5.74 log2 enrichment (interaction score).

In the case of “GGCUAGAACUAGUGGAUCCCCCGGCGCCCGGCGGCUCGAGCCCGGGUAAGUGUAAUUAGUCUGCAUGCCGCCGGGCGCCAUGCCUGCAGGUCGACUCUAGAAAACAUG”, in the experiment with PUM1 PUF domain R3-LNS, the binding signal is 3.52 log2 enrichment (interaction score).

“GGCUAGAACUAGUGGAUCCCCCGGCGCCCGGCGGCUCGAGCCCGGGUAAGUGUAAAUGGUCUGCAUGCCGCCGGGCGCCAUGCCUGCAGGUCGACUCUAGAAAACAUG”: the binding signal with PUM1 PUF domain R1-SRD is 3.35 log2 enrichment (interaction score).

On to “GGCUAGAACUAGUGGAUCCCCCGGCGCCCGGCGGCUCGAGCCCGGGUAAGUGUAAGUAGUCUGCAUGCCGCCGGGCGCCAUGCCUGCAGGUCGACUCUAGAAAACAUG”, for which, in the experiment with PUM1 PUF domain R3-LNS, the binding signal was 4.27 log2 enrichment (interaction score).

As for “GGCUAGAACUAGUGGAUCCCCCGGCGCCCGGCGGCUCGAGCCCGGGUAAGCGUAAAUAGUCUGCAUGCCGCCGGGCGCCAUGCCUGCAGGUCGACUCUAGAAAACAUG”, the results for the binding signal in the experiment with PUM1 PUF domain R8-TRK, with PUM1 PUF domain R8-RKV and with PUM1 PUF domain R8-LYL were 3.25 log2 enrichment (interaction score), 2.31 log2 enrichment (interaction score) and 2.29 log2 enrichment (interaction score), respectively.

Take “GGCUAGAACUAGUGGAUCCCCCGGCGCCCGGCGGCUCGAGCCCGGGUAAGUGUAGAUAGUCUGCAUGCCGCCGGGCGCCAUGCCUGCAGGUCGACUCUAGAAAACAUG”: the binding signal in the experiment with PUM1 PUF domain R4-WGG was 1.6 log2 enrichment (interaction score).

Take “GGCUAGAACUAGUGGAUCCCCCGGCGCCCGGCGGCUCGAGCCCGGGUAAGUGUACAUAGUCUGCAUGCCGCCGGGCGCCAUGCCUGCAGGUCGACUCUAGAAAACAUG”: the figures for the binding signal with PUM1 PUF domain R4-SPN and with PUM1 PUF domain R4-WGG were 1.41 log2 enrichment (interaction score) and 3.3 log2 enrichment (interaction score), respectively.
